The text below walks through data of PubChem BioAssay.

The viability is a read-out of living cells in per cent, often relative to untreated cells.

The structures appear in SMILES notation.

This assay is described as follows: reversal of MRP1-mediated doxorubicin resistance, pilot screen, H69AR cells, doxorubicin co-treatment (AID 601). To be noted: H69AR cells, CellTiter-Glo, 72 h; compound alone cytotoxicity; at 10 µM.
On to `CCc1nn(CC(=O)NCCCN2CCc3ccccc3C2)c(=O)c2cc3sccc3n12`, for which the viability came to 77.5%.
Take `Cc1ccc(-c2nc3cc(NC(=O)C(C)C)ccc3o2)cc1`: the viability was 82.4%.
Next, `CC(CC(=O)NC1CCSC1=O)c1ccccc1` (stereo not drawn): 113%.
For the molecule `COc1ccc(C2CC(c3ccc(OC)cc3)n3nc(N)nc3N2)cc1` (stereo not drawn), the viability amounted to 82.2%.
Next, `COC(=O)COc1cccc(NC(=O)COc2ccccc2)c1`: 96.5%; `COc1ccc(OCCSc2nc3ccccc3n2CC(=O)O)cc1`: 97.8%.
For the molecule `Cc1cccnc1-n1c(CCN2C(=O)c3ccccc3C2=O)nc2ccccc2c1=O`, the viability stood at 95.1%.
Then `CC(=O)N(c1ccc(Br)cc1)C1C=CS(=O)(=O)C1` (stereo not drawn), with 88.8%; and `Cc1ccccc1Cn1cc(/C=N/n2cnnc2)c2ccccc21`, with 95.4%.
For `CCOC(=O)N1CCN(c2cc(=O)n(-c3ccccc3Cl)c(=O)[nH]2)CC1`, the viability was 86.9%.
Regarding `CCCCN(C)Cc1c(O)ccc2c(-c3ccccc3)cc(=O)oc12`, the viability stood at 96.7%.
Then `CCCCn1c(CN2CCN(c3ccc(F)cc3)CC2)nc2c1c(=O)n(C)c(=O)n2C`, with 95.5%.
On to `CCn1c(SCC(=O)Nc2cccc(C)c2)nc2c(c1=O)SC(C)C2` (stereo not drawn), for which the viability is 76.7%.
As for `COc1cccc(C2CC(c3ccc(C)cc3)n3nc(N)nc3N2)c1` (stereo not drawn), the viability is 98.2%.
`Cc1cc(C)cc(N(CC(=O)Nc2cccc(C)n2)S(=O)(=O)c2c(C)noc2C)c1`: the viability is 85.6%.
Next, `Cc1noc(C)c1S(=O)(=O)N1CCN(Cc2ccc3c(c2)OCO3)CC1`: 95.4%.
Take `Cn1c(C(=O)NCCCN2CCCCCC2)cc2c(=O)n(C)c3ccccc3c21`: the viability was 87.2%.
Next, `CS(=O)(=O)N(Cc1ccco1)CC(O)Cn1c2ccccc2c2ccccc21` (stereo not drawn): 80.5%.
